This is a sample that favours compounds with a hit; in the whole collection about 3.6% have one here.
PI5P4K alpha inh: inhibitors of human PI5P4K alpha | max response, % | PI5P4Kalpha enzyme, ADP-Glo luminescence, 60 min; active compounds read low | P48426 | 330,000 tested, 1.2% active; active = max response of -50% or lower; inconclusive = between -30% and -50%; inactive = -30% or higher; note: value at the top dose of about 77 µM; % is set by controls: 0 for no effect and ±100 for the full control effect
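Single end-point luminescence (ADP-Glo) quantified ADP from PI5P4Kalpha turnover; ATP 5 microM final, 1 h at RT, 0.1% CHAPS and 0.28 mM EGTA in HEPES pH 7.4.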
PLK1 PBD inh: PLK1 (human) polo-box domain binding inhibition | P53350 | Plk1 PBD binding of FITC phosphopeptide, fluorescence polarization | Potency, µM, for the others: max response, negative = inhibition, most hits filed as inhibitors | 360,000 tested, 2.8% active | AID 720504; note: potency is the fitted concentration of half-maximal effect; series mostly up to about 57 µM; % is set by controls: 0 for no effect and ±100 for the full control effect; nearly all actives have a fitted effect of over 65% in size
Target sequence (P53350 whole entry, looked up, the tested form may be a part): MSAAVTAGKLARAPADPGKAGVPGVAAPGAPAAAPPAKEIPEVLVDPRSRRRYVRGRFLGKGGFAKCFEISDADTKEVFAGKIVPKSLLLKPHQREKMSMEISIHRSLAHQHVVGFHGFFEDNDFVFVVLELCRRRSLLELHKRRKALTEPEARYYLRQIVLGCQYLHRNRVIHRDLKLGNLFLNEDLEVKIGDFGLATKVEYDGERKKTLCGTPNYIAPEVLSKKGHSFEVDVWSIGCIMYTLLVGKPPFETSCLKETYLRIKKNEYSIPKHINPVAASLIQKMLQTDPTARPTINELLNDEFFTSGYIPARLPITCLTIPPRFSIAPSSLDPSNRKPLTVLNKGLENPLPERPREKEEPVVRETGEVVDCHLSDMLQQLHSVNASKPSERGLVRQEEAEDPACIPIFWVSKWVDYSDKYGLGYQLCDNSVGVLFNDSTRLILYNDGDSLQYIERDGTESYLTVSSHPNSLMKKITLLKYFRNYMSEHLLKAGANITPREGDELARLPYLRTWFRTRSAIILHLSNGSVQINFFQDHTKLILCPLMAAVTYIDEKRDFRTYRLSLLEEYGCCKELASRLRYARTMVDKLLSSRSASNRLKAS
KAT2A inh: blocks human GCN5L2 histone acetyltransferase; AID 504327; GCN5L2 HAT assay, ThioGlo1 CoA-SH fluorescence; Potency, µM (titrated, usually from 58.9 µM), without a hit: at the top dose activity change, negative = inhibition, most hits filed as inhibitors; 390,000 tested, 0.21% active; Q92830; note: potency is the fitted concentration of half-maximal effect; % is set by controls: 0 for no effect and ±100 for the full control effect
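GCN5L2 (20nM final) in 50mM HEPES, 0.1mM EDTA pH 7.5, 0.01% Tween-20 was preincubated 15 min at room temperature with compound, then given ThioGlo1 (50uM), H3(1-25) peptide (75uM) and acetyl-CoA (70uM); CoA-thiol fluorescence (Ex340/Em540) was read at 0 and 20 min.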
Rango dissoc inh: inhibition of RanGTP-driven Rango-importin beta dissociation; Potency, µM (titrated, usually from 46.1 µM), without a hit: at the highest dose activity change, negative = inhibition; AID 540253; Biochemical FRET Rango-importin beta, RanGTP-induced dissociation; 340,000 tested, 0.071% active; calls by dose curve; note: potency is the fitted concentration of half-maximal effect; % of control where 0% means no effect; nearly all actives have a fitted effect of over 45% in size
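Two FRET readings bracket the reaction: one 5 min after compound meets Rango–importin beta, another 45 min after RanGTP-RCC1 (0.6 uM Ran, 0.2 uM RCC1, 2 mM GTP) is added. Only the second defines inhibition.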
Rango-impB inh: Rango-importin beta binding inhibition; Q14974; Potency, µM (doses to about 92.2 µM), without a hit: top-dose inhibition of complex formation; Rango CFP/YFP FRET sensor + importin beta, 45 min; AID 540263; 340,000 tested, 0.031% active; calls by dose curve;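 note: potency is the fitted concentration of half-maximal effect; 0% = DMSO wells and 100% = buffer wells lacking importin beta; nearly all actives have a fitted effect of over 15% in size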
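FRET biosensor Rango (snurportin 1 IBB between N-terminal EYFP and C-terminal Cerulean), 50 nM in PBS/1 mM DTT/0.02% Tween-20/0.1% BSA, preincubated 5 min RT with compound; 0.125 microM importin beta added, 45 min RT, CFP/YFP FRET ratio read.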
VDR inhibitor: inhibitors of human vitamin D receptor; AID 504847; 400,000 tested, 0.93% active; Potency, µM, for inactives: max response, negative = inhibition, usual class: inhibitors; VDR-SRC2-3 peptide fluorescence polarization, 2 h; note: potency is the fitted concentration of half-maximal effect; % is set by controls: 0 for no effect and ±100 for the full control effect
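Measured by FP: displacement of SRC2-3 coactivator peptide from VDR by library compounds, following a two-hour ambient incubation.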
* = called active by the depositor; ? = inconclusive; · = not tested or not shown. Unless noted, calls come from the whole dose curve; as a rule, active = well fitted curve in the direction sought with a large enough effect; inconclusive = small, poorly fitted or top-dose-only effect, or another doubt; inactive = no such curve, though single readings can be large; an effect the other way counts as inactive or inconclusive.

SMILES	PI5P4K alpha inh	PLK1 PBD inh	KAT2A inh	Rango dissoc inh	Rango-impB inh	VDR inhibitor
Cn1c(=O)n(C)c2cc(NS(=O)(=O)c3ccc(F)cc3)c(NCc3ccccc3)cc21	·	·	-9.3%	·	·	20.7%
O=C(O)c1ccc(N2C(=O)CC(SC(=NCc3ccc4c(c3)OCO4)Nc3ccccc3)C2=O)cc1 (stereo not drawn)	5.0	53.2µM*	-7.5%	-16.9%	-3.6%	-19.3%
CC(=O)Nc1ccc2c(O)cc(S(=O)(=O)O)cc2c1	-22.2	-27.1%	·	-12.8%	-3.7%	-4.8%
O=C(CN1C(=O)CC(c2ccco2)Sc2ccccc21)Nc1ccccc1F (stereo not drawn)	?	-22.1%	-6.0%	?	?	79.4µM*
NC(=O)c1ncn([C@@H]2O[C@H](CNCc3ccc(OCC(=O)Nc4nccs4)cc3)[C@@H](O)[C@H]2O)n1	-64.2*	-17.1%	·	-6.8%	-2.3%	-10.0%
COc1cc(C(=O)Nc2ccccc2SCc2cc(=O)n3nc(C)sc3n2)cc(OC)c1OC	-3.1	26.7µM*	-2.7%	-4.6%	-2.1%	?
C#CCOCCOCCOCCNc1nc(N2CCN(C(=O)CCCCCCCCCCNC(=O)[C@@H](CCC(=O)O)n3cc(CCCCCN)nn3)CC2)nc(N2CCN(C(=O)CCCCCCCCCCNC(=O)[C@H](CO)n3cc(CCCCCN)nn3)CC2)n1	-54.3*	-8.3%	-1.8%	-8.3%	4.1%	-1.2%
CC(=O)NC(CCS(C)(=O)=O)C(=O)Nc1nccs1 (stereo not drawn)	4.4	26.7µM*	-7.1%	-0.6%	?	-18.1%
COc1ccccc1CNc1nc2c(S(=O)(=O)c3ccc(C)c(C)c3)nnn2c2ccc(Cl)cc12	·	·	-1.7%	·	·	-11.2%
Cc1ccc2c(c1)c(=O)c(C(=O)c1ccncc1)cn2CC(=O)Nc1c(C)cccc1C	·	·	1.6%	·	·	14.6%
S=c1[nH]c2ccccc2s1	·	·	20µM*	·	·	35.5µM*
CCCC1=NN2C(=N)/C(=C\c3cc(C)n(-c4cccc(C)c4)c3C)C(=O)N=C2S1	-0.1	?	1.4%	-21.2%	?	-10.4%
CCCn1c(=O)c(C(=O)NCc2ccccc2)c(O)c2ccccc21	-5.0	11.9µM*	1.6%	-2.9%	-4.7%	?
CC1=C(/C=C/C(C)=C\C=C\C(C)=C\C=C\C=C(C)\C=C\C=C(C)\C=C\C2=C(C)C[C@@H](O)CC2(C)C)C(C)(C)C[C@H](O)C1	·	·	-12.1%	·	·	39.8µM*
CCOc1ccccc1CNC(=O)c1ccc2c(c1)nc1n2CCCCC1	·	·	12.0%	·	·	11.4%
O=C(O)c1ccc(-c2ccc(/C=C3\NC(=O)N(Cc4ccc(Cl)cc4)C3=O)o2)cc1Cl	-69.3*	15µM*	-15.8%	?	?	79.4µM*
COc1cccc(/C=C/c2ccc3cccc(O)c3n2)c1OC	40.2	-8.4%	-9.6%	?	3.0%	?
CCCSc1ncc(Cl)c(C(=O)Nc2sc3c(c2C(=O)OC)CCCC3)n1	·	·	-0.5%	·	·	9.5%
Cn1cnc(S(=O)(=O)N2CCC(C(=O)Nc3ccc(Cl)c(C(F)(F)F)c3)CC2)c1	·	·	-2.6%	·	·	9.2%
COCCNC(=S)NNc1cccc(C(=O)O)c1	-24.6	21.2µM*	-8.1%	-2.1%	-0.8%	?
Cc1ccccc1N1C(S)=C(C#N)C(=O)NC1c1cccs1 (stereo not drawn)	-29.3	?	-7.4%	-7.3%	0.1%	22.4µM*
COC(=O)Cc1csc(NC(=O)CSc2nnc3ccccn23)n1	-28.4	16.8µM*	-3.1%	27.0%	-0.6%	?
Cc1cccc(CC(=O)NCc2nc3cccnc3n2Cc2ccc(F)cc2)c1	·	·	3.2%	·	·	6.4%
O=C(O)c1ccc(N=c2oc3cc(O)ccc3cc2C(=O)NCc2ccccc2)cc1	-78.2*	?	-6.6%	?	?	-5.9%
COc1ccc(/C=N/n2c(COc3ccccc3)n[nH]c2=S)cc1OC	-15.2	18.9µM*	3.1%	1.2%	0.3%	-5.8%
SMILES	PI5P4K alpha inh	PLK1 PBD inh	KAT2A inh	Rango dissoc inh	Rango-impB inh	VDR inhibitor
CC(=O)Nc1cccc(C(=O)OCC(=O)c2ccc(S(=O)(=O)N3CCCCC3)cc2)c1	-21.4	-29.8%	-6.0%	5.0%	-1.7%	-14.0%
COC(=O)CC1=NN(c2ccccc2)C(=O)/C1=C\c1ccc(OC)cc1	-4.6	2.67µM*	-20.3%	-9.5%	2.6%	-24.6%
Cn1c(-c2ccc(N)cc2)nc2ccccc21	-0.3	-7.6%	-3.4%	-11.5%	3.9%	2.0%
CCCCn1c(SC(C)C(=O)c2ccc(OC)cc2)nc2cc(S(N)(=O)=O)ccc21 (stereo not drawn)	·	1.8%	-11.1%	-10.6%	-2.3%	-6.9%
Cc1ccc(S(=O)(=O)N2CCCc3cc(NC(=O)c4c(F)cccc4F)ccc32)cc1	-0.5	26.7µM*	?	-17.0%	-1.2%	-14.1%
C=C(C)[C@@H]1CC[C@]2(C(=O)O)CC[C@]3(C)[C@H](CCC4[C@@]5(C)CC[C@H](O)C(C)(C)[C@@H]5CC[C@]43C)[C@@H]12 (stereo partly drawn)	·	·	3.9%	·	·	2.6%
CC[n+]1c(/C=C/C=C2/N(C)c3ccccc3C2(C)C)sc2ccccc21	·	·	28.2µM*	·	·	35.5µM*
O=C(CN1C(=O)COc2ccccc21)NCCc1ccc(Cl)cc1	·	·	-20.6%	·	·	-3.0%
COc1nc(C)nc2c1sc1nc3c(cc12)COC(C)(C)C3	-14.3	26.7µM*	-2.8%	-3.9%	-5.3%	-22.6%
CCOc1cc(CNc2ccc(N3CCCC3)cc2)cc(Cl)c1OC	-12.0	-22.6%	-7.6%	?	1.4%	?
Cc1ccccc1OCC(=O)N/N=C1\SCC(=O)N1Cc1ccccc1	-8.2	26.7µM*	-7.6%	-6.9%	-0.1%	-7.4%
COc1cccc(C(C[N+](=O)[O-])c2c(C)[nH]n(-c3ccccc3)c2=O)c1 (stereo not drawn)	-13.9	29.9µM*	-17.5%	2.6%	0.3%	?
NS(=O)(=O)c1cccc(NC(=S)NCc2ccc3c(c2)OCO3)c1	-8.3	?	2.8%	3.7%	-0.1%	-8.2%
Cc1ccc(/C=N/NC(=O)c2ccc(-c3ccccc3)cc2)o1	-14.8	-6.4%	-5.3%	-7.6%	-3.9%	-12.8%
Cc1ccc2oc(C(=O)Nc3nc(-c4ccc(F)cc4)ns3)c(C)c2c1	·	·	-5.7%	·	·	10.3%
Cn1ncc2c(=S)nc(Cl)[nH]c21	?	26.7µM*	·	-9.4%	2.1%	?
O=C(CS(=O)(=O)c1ccccc1)Nc1nnc(Cc2ccccc2)s1	2.0	13.4µM*	-7.4%	-11.4%	-4.9%	0.3%
COc1ccc(/C=C2/SC(=S)N(NS(=O)(=O)c3ccc(C)cc3)C2=O)cc1	?	23.8µM*	-12.2%	22.3%	-2.0%	-7.8%
O=[N+]([O-])c1cccnc1N1CCC(c2cc(-c3ccc(Cl)cc3Cl)n[nH]2)CC1	12.5	10.6µM*	-1.0%	12.4%	-5.8%	-3.2%
COc1ccc(OC)c2c(=S)c3ccccc3[nH]c12	·	·	14.1µM*	·	·	4.47µM*
CCCCCCCCCCCC(=O)OCC(O)CO (stereo not drawn)	·	·	16.6%	·	·	4.4%

Compound activity from PubChem BioAssay.
